Reference: the supplement of paper PMC12067093, “Discovery and optimisation of a covalent ligand for TRIM25 and its application to targeted protein ubiquitination” (Chemical Science, 2025)
Targets with the largest changes are over-represented here; the source holds about 21,000 in all.

Compound: Cc1cc(ccc1-c1ccccc1)C(=O)N1CCCN(CC1)C(=O)CCl [compound 10]
Assay: probe-labelled cysteine peptide fold change vs DMSO (competition) (log2 fold change); higher = less target engagement (more negative = stronger competition)
Conditions: THP-1, incubation time: 4 h
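Further: competitive profiling in live THP-1 cells: cysteine peptides tagged with an iodoacetamide desthiobiotin (IA-DTB) probe, intensity after compound treatment relative to DMSO-treated cells.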

Chain of UniProt Q86WU2 (Q86WU2 whole entry, looked up): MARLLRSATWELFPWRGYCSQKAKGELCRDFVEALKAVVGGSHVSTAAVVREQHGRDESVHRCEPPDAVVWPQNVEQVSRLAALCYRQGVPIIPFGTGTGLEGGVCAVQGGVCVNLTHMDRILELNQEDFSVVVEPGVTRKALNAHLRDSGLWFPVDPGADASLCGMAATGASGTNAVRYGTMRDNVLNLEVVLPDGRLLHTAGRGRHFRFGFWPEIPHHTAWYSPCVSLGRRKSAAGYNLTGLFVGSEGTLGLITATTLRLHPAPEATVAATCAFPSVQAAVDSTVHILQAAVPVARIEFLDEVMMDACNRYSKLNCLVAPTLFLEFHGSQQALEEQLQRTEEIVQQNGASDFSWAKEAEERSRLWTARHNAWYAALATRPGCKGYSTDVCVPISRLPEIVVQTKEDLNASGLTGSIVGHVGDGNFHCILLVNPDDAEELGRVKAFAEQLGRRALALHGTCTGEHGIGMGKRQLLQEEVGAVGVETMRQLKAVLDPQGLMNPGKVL
Chain of UniProt Q8NBQ5 (Q8NBQ5 whole entry, looked up): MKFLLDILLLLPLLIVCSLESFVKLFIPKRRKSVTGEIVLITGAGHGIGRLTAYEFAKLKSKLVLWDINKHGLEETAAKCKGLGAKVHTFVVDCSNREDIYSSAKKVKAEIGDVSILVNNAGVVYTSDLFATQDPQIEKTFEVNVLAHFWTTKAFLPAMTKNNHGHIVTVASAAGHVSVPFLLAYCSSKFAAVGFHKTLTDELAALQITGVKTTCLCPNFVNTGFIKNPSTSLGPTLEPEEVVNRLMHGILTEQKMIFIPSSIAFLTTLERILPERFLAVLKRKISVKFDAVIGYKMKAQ
Chain of UniProt P30519 (P30519 whole entry, looked up): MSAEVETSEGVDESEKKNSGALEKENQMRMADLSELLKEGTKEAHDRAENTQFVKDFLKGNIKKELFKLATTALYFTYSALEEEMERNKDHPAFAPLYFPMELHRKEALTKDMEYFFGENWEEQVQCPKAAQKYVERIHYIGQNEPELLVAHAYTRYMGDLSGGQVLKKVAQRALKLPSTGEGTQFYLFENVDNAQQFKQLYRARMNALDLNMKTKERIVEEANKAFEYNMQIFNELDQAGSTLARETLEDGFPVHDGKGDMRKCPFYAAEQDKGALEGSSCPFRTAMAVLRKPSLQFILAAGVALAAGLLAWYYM
Chain of UniProt Q96CX2 (Q96CX2 whole entry): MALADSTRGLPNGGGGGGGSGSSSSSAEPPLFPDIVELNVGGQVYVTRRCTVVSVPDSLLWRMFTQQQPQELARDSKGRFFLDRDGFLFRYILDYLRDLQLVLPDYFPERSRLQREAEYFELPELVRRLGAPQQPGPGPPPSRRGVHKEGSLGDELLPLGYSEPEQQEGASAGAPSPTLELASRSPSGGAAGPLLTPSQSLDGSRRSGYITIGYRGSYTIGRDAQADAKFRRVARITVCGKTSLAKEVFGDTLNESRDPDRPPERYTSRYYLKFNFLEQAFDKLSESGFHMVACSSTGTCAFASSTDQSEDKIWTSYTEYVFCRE
Chain of UniProt P01130 (P01130 whole entry, looked up): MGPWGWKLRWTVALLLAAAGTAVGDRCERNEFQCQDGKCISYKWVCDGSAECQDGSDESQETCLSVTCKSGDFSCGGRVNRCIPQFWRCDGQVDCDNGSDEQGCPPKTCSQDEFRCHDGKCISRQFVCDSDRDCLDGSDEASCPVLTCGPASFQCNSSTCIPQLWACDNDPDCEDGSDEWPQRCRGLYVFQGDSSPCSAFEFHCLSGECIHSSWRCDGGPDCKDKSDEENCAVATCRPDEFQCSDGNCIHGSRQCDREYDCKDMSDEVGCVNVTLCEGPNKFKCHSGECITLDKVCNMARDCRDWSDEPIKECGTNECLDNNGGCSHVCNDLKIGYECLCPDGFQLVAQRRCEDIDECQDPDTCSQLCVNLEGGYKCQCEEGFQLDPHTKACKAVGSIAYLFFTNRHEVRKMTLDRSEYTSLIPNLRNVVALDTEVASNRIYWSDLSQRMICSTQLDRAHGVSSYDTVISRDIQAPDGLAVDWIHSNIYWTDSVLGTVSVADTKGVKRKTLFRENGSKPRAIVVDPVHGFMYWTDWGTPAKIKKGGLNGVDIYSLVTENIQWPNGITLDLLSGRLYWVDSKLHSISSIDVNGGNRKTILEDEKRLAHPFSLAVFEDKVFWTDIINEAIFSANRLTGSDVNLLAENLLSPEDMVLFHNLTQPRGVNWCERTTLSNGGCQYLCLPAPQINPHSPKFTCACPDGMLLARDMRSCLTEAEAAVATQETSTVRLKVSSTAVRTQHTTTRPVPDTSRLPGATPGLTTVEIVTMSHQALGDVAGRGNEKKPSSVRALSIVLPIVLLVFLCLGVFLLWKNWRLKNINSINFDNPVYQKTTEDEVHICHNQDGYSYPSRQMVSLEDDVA
Chain of UniProt Q00839 (Q00839 whole entry, looked up): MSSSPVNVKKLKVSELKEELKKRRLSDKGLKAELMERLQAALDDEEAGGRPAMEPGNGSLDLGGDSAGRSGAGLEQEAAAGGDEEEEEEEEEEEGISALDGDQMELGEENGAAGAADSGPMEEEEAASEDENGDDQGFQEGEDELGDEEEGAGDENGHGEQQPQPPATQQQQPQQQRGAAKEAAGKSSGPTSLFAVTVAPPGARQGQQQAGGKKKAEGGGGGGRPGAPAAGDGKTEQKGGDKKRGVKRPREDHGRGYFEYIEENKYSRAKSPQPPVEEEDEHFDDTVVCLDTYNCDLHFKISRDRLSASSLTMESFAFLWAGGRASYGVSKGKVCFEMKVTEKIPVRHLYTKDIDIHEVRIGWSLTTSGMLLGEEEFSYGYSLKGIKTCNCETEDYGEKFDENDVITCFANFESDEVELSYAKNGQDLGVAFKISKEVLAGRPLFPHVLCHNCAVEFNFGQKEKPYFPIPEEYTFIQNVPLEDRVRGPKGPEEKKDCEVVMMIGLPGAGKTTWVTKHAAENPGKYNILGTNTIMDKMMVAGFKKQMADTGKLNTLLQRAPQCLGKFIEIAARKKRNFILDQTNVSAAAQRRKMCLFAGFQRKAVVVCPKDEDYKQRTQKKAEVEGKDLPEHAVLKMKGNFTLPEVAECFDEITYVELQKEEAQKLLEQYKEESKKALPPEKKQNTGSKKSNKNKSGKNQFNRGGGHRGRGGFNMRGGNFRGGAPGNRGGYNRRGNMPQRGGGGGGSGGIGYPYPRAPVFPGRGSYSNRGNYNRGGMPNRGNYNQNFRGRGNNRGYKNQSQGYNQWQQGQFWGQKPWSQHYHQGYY
Chain of UniProt Q12905 (Q12905 whole entry, looked up): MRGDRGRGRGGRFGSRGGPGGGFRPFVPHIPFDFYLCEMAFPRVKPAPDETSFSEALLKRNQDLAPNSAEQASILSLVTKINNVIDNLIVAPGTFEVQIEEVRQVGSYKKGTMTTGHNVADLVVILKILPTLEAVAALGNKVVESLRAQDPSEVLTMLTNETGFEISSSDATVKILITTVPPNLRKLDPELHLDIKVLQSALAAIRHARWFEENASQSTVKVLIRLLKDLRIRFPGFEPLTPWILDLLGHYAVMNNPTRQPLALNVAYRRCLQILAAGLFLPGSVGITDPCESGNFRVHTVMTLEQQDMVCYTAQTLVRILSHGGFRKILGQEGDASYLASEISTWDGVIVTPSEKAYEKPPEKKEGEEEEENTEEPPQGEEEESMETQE
Chain of UniProt Q92598 (Q92598 whole entry, looked up): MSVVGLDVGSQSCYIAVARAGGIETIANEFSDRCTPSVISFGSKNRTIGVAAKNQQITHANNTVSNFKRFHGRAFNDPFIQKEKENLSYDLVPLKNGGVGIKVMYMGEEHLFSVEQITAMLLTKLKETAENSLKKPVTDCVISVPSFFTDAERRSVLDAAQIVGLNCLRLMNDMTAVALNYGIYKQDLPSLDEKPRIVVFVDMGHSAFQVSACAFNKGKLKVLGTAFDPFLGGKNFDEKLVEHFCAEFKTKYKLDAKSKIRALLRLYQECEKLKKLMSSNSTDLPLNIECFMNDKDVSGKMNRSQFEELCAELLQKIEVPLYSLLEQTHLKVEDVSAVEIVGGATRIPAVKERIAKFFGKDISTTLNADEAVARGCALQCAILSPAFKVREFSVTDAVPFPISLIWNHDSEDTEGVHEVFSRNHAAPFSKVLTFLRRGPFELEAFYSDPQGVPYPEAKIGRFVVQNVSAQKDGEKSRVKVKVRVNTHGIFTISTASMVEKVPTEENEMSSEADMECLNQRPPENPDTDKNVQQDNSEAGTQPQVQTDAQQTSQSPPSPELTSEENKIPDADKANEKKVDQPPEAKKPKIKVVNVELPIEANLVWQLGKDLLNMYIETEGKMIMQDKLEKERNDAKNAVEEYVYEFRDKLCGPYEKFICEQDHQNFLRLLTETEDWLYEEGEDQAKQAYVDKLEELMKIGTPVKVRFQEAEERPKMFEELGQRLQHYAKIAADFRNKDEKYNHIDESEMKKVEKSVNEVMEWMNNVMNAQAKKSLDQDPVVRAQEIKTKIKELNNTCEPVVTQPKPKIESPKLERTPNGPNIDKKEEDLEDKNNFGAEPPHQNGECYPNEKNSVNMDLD

Target	probe-labelled cysteine peptide fold change (10 µM)	probe-labelled cysteine peptide fold change (50 µM)
KRT75_O95678_460_LLEGEECR<|>NEFH_P12036_411_LLEGEECR<|>KRT76_Q7RTS7_494_LLEGEECR<|>KRT74_Q86Y46_451_LLEGEECR<|>KRT73_Q8N1N4_443_LLEGEECR<|>KRT78_P02538_422_LLEGEECR<|>KRT6A_P13647_474_LLEGEECR<|>KRT6B_P35908_474_LLEGEECR<|>KRT5_P48668_479_LLEGEECR (UniProt P48668+P35908+P13647+Q86Y46+P02538+Q7RTS7+P12036+Q8N1N4+O95678)	1.25	0.392
KIDINS220_Q9ULH0_867_FLVTSATNGDVPCSDTTGIQEDADRR (UniProt Q9ULH0)	-0.0872	-0.0611
KDM4C_Q9H3R0_14_MEVAEVESPLNPSCK (UniProt Q9H3R0)	0.236	0.0354
LDLR_P01130_377+379_CQCEEGFQLDPHTK (UniProt P01130)	-0.198	0.243
KPNA6_O60684_427_YLVSLGCIKPLCDLLTVMDSK (UniProt O60684)	-0.101	-0.85
ITGB2_P05107_472_CDTGYIGK (UniProt P05107)	0.101	-0.117
HNRNPU_Q00839_648_GNFTLPEVAECFDEITYVELQK (UniProt Q00839)	0.16	0.0148
KCTD12_Q96CX2_50_CTVVSVPDSLLWR (UniProt Q96CX2)	0.0972	-0.28
HSP90AB1_P08238_412_CLELFSELAEDK (UniProt P08238)	0.16	0.151
KPNA5_O15131_238_NAVWALSNLCR<|>KPNA6_O60684_238_NAVWALSNLCR<|>KPNA1_P52294_240_NAVWALSNLCR (UniProt P52294+O60684+O15131)	0.0157	-0.339
LDHD_Q86WU2_63_CEPPDAVVWPQNVEQVSR (UniProt Q86WU2)	-0.334	0.36
HSPA4L_O95757_540_CHAEHTPEEEIDHTGAK (UniProt O95757)	-0.0538	-0.483
KDM3A_Q9Y4C1_467_AGVNSDSPNNCSGK (UniProt Q9Y4C1)	-0.0265	0.0124
IFI16_Q16666_737_LTCFELAPK (UniProt Q16666)	-0.11	-0.0776
IL1RAP_Q9NPH3_332_SYVCHAR (UniProt Q9NPH3)	-0.0813	-0.034
IPO4_Q8TEX9_726_AAHEALGQFCCALHK (UniProt Q8TEX9)	-0.0691	-0.471
HSP90AA1_P07900_598_LVTSPCCIVTSTYGWTANMER (UniProt P07900)	-0.00946	0.102
LANCL2_Q9NS86_248_CPLLYQWHR (UniProt Q9NS86)	-0.115	0.026

Target	probe-labelled cysteine peptide fold change (10 µM)	probe-labelled cysteine peptide fold change (50 µM)
HNRNPK_P61978_184+185_LFQECCPHSTDRVVLIGGKPDR (UniProt P61978)	-0.234	-1.28
IQGAP1_P46940_57_RWMEACLGEDLPPTTELEEGLR (UniProt P46940)	0.00789	0.0214
HSPH1_Q92598_796_ELNNTCEPVVTQPKPK (UniProt Q92598)	0.108	-0.8
HMOX2_P30519_265_CPFYAAEQDK (UniProt P30519)	-0.451	-2.31
HSD17B11_Q8NBQ5_215+217_TTCLCPNFVNTGFIK (UniProt Q8NBQ5)	0.115	-0.449
IKZF1_Q13422_175+178_CHLCNYACR (UniProt Q13422)	-0.0534	-0.482
IGF2R_P11717_1856_DGGVCLLSGTK (UniProt P11717)	-0.0968	-0.169
HNRNPLL_Q8WVV9_505_TLSGLLEWECKTDAVEALTALNHYQIR (UniProt Q8WVV9)	-0.0924	-0.402
IARS_P41252_400_LLVATTFTHSYPFCWR (UniProt P41252)	0.0125	0.177
KPNB1_Q14974_392_DAAVMAFGCILEGPEPSQLK (UniProt Q14974)	0.132	0.441
IPO4_Q8TEX9_726_KAAHEALGQFCCALHK (UniProt Q8TEX9)	-0.0458	-0.126
LAP3_P28838_376_LILADALCYAHTFNPK (UniProt P28838)	0.0434	0.0196
IKBKB_O14920_716_KSEELVAEAHNLCTLLENAIQDTVR (UniProt O14920)	0.0153	-0.00819
IMPACT_Q9P2X3_195_STFQAHLAPVVCPK (UniProt Q9P2X3)	-0.422	-1.61
KPNB1_Q14974_765_ESCLEAYTGIVQGLKGDQENVHPDVMLVQPR (UniProt Q14974)	0.414	-0.185
IDH3A_P50213_331_IEAACFATIK (UniProt P50213)	0.303	0.39
ILF2_Q12905_37_PFVPHIPFDFYLCEMAFPR (UniProt Q12905)	0.0684	0.31
HSP90AA1_P07900_597+598_LVTSPCCIVTSTYGWTANMER (UniProt P07900)	0.115	-0.354
